From article PMC4336329 (PLoS ONE, 2015)
About 14,000 (4.5%) of roughly 310,000 compounds showed an effect of 50% or more. The effect is printed as a negative number. The list comes from a sample in which strong results are over-represented; it also holds similar structures and randomly drawn compounds.

These compounds were tested against human ether-à-go-go-related gene (hERG) potassium channel (human, UniProt Q12809) (assay: primary screen, population patch clamp on CHO cells stably expressing hERG; higher = less effect of the substance).
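Further: peak tail current of the secondary pulse compared with the same well before compound.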

Chain of human ether-à-go-go-related gene (hERG) potassium channel (Q12809 whole entry, looked up): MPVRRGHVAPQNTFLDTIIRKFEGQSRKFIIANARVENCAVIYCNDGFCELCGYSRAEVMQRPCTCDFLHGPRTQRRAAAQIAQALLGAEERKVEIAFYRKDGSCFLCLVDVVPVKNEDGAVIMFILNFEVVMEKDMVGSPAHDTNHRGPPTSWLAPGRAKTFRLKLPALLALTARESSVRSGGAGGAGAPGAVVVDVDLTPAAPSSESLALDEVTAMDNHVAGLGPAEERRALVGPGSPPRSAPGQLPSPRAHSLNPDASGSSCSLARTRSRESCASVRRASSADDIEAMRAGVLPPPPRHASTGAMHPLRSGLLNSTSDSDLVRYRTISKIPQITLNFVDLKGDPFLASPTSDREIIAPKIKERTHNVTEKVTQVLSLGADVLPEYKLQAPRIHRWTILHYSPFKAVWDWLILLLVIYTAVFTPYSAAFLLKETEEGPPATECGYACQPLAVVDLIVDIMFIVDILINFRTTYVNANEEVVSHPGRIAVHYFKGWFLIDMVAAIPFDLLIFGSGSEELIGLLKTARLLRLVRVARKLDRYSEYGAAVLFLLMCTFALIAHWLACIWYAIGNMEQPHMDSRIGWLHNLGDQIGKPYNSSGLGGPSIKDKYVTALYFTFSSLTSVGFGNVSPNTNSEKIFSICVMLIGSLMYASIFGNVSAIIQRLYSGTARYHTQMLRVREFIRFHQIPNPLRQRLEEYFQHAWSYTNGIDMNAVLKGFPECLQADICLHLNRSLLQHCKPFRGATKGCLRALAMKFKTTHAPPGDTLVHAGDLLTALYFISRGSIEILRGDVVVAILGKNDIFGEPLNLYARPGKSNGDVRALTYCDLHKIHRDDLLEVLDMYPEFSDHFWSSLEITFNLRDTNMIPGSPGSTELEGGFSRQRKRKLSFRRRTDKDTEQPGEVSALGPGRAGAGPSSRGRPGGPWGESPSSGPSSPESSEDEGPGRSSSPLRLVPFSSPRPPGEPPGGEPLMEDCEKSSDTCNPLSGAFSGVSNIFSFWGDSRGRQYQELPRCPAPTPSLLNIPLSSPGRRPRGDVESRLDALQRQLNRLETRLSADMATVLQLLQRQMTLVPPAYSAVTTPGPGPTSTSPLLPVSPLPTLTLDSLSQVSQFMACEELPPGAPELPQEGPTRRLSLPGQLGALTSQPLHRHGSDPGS

Structure (SMILES) | hERG current change (%, negative = inhibition) at 10uM
Br.CCn1c(=N)n(CC(=O)c2ccc(OC)cc2)c2ccccc21 | -18.6%
CC1CCCCC1NC(=O)Cn1c(=O)oc2cc(S(=O)(=O)N3CCCC3)ccc21 (stereo not drawn) | 18.8%
CCOC(=O)Cc1cc(C)[nH]c1C(=O)OCC | -5.81%
O=C(CSc1ccc2nnc(-c3ccc(Cl)cc3)n2n1)N1CCCc2ccccc21 | 1.71%
C/C(Cl)=C\Cn1c(O)c(N=NC(N)=S)c2cc(Br)ccc21 | 8.96%
CCOCCCNC(=O)COc1ccc(OC)cc1 | 13.2%
COc1ccc2c(c1)C(NC(C)=O)C(=O)N2C (stereo not drawn) | -5.38%
CCCSc1nc2sc3c(c2c(=O)n1CC)CC(C)(C)OC3 | 3.41%
CCn1cc(C(=O)Nc2ccc(F)c(F)c2)cn1 | 7.43%
CCOC(=O)C1(C)/C(=N/Nc2ccccc2Cl)C(=O)C(=O)N1c1ccccc1 (stereo not drawn) | 6.03%
CCn1c(=O)c([N+](=O)[O-])c(NC2CCS(=O)(=O)C2)c2ccccc21 (stereo not drawn) | 5.85%
CN(C)C(=O)c1cc2cc(Br)ccc2s1 | -3.77%
COc1ccc(-c2nnc(SCC(=O)N(C)C3CCS(=O)(=O)C3)n2N)cc1OC (stereo not drawn) | 19.8%
CN(C)CCN(C(=O)CN1C(=O)c2ccccc2C1=O)c1nc2cc3c(cc2s1)OCCO3.Cl | -53.8%
CCCN1C(=O)/C(=C/c2nc3ccccc3c(=O)[nH]2)c2ccccc21 | 1.75%
CCc1c(C)nc2ncnn2c1N1CCCC(C(=O)NCCc2ccc(OC)cc2)C1 (stereo not drawn) | -19.6%
COc1ccc(Cl)cc1NC(=O)CSc1nnc(COc2ccccc2)n1N | -5.96%
CSc1ccc(/C=C(/NC(=O)c2ccccc2)C(=O)NCCN2CCOCC2)cc1 | -44.8%
Cc1[nH]c2ccccc2c1C(=O)CN1CCCC1 | 5.09%
O=C(COC(=O)C1CCN(S(=O)(=O)c2ccccc2C(F)(F)F)CC1)NCc1ccc(F)cc1 | -8.33%

Structure (SMILES) | hERG current change (%, negative = inhibition) at 10uM
Cl.OC(CNCC1COc2ccccc2O1)COc1ccc(Cl)cc1 (stereo not drawn) | -56.2%
CCOc1cccc(CN2CCCC(CCC(=O)NCc3ccccc3F)C2)c1O (stereo not drawn) | -65%
Cc1nc(COc2ccc(C(=O)Nc3ccccc3N3CCOCC3)cc2)cs1 | -49.1%
CCn1c(SCc2ccc(Cl)cc2)nnc1-c1ccccc1 | -44.4%
N#Cc1cc2c(=O)n3ccccc3nc2n(Cc2cccnc2)c1=O | -21%
O=C(c1cccc(-c2ccccc2F)c1)N1CC[C@@H](N2CCC(O)CC2)[C@H](O)C1 | -17.7%
O=S(=O)(Nc1ccc(Cc2ccncc2)cc1)c1ccc(Cl)c(Cl)c1 | -53.4%
CCN(CC)S(=O)(=O)c1cccc(NC(=O)c2cncc(Br)c2)c1 | -69.9%
COc1ccc(Cl)cc1NC(=S)NCc1ccccn1 | 9%
Nc1cc(C(=O)N2CCN(c3ccc([N+](=O)[O-])cc3)CC2)ccc1N1CC2CC(C1)c1cccc(=O)n1C2 (stereo not drawn) | -35.3%
COc1ccc(Cl)cc1NC(=O)CN1CCCC1.Cl | 5.1%
COc1ccc(NC(=O)C2CCCN(c3c4c(nc5ncnn35)CCC4)C2)cc1OC (stereo not drawn) | -11.7%
Cc1ccc(OCC(O)Cn2c(=N)n(Cc3ccccc3)c3ccccc32)cc1.Cl (stereo not drawn) | -81.6%
COCCCN1C(=O)C(O)=C(C(C)=O)C1c1cccc(F)c1 (stereo not drawn) | 7.18%
C#C[C@]1(O)CC[C@H]2[C@@H]3CCC4=Cc5nc6nc7ccccc7n6cc5C[C@]4(C)[C@H]3CC[C@@]21C | -56.8%
O=C(c1ccccc1)c1cccc(NC(=O)C2CC2)c1 | 0.476%
Cc1ccc(OCC(=O)N2CCN(C(=O)CCC3CCCC3)CC2)cc1 | -54.3%
Cc1cccc(N2CCN(C(=O)CN(C)S(=O)(=O)c3ccc4c(c3)CCC(=O)N4)CC2)c1C | -60.5%
C[C@@H]1CC=C[C@H]2[C@H]1C(=O)N(Cc1ccccc1)[C@H]2c1ccc(-c2ccc(F)cc2)cc1F | -0.198%
O=C(COc1ccccc1)Nc1ccccc1N1CCCCC1 | 2.27%

Structure (SMILES) | hERG current change (%, negative = inhibition) at 10uM
CN(CCCN1CCOCC1)C(=O)c1ccc2nc(Cc3cccc(Cl)c3)oc2c1 | -6.26%
COc1ccc(CN(C#N)c2nc(C)cc(C)n2)cc1 | 14.1%
O=C(O)c1cccnc1SCc1ccccc1 | -1.22%
Cc1ccc(-n2cnc3scc(-c4cccs4)c3c2=O)cc1 | 3.67%
COC(=O)c1ccc2nc(C)cc(Nc3ccccc3C)c2c1.Cl | -47.5%
COCCCn1c(=NC(=O)c2ccncc2)c(C#N)cc2c(=O)n3cccc(C)c3nc21 | -68%
CCN1CCC(NC(=O)Nc2cc(Cl)ccc2OC)CC1 | -2.83%
COC(=O)[C@@H]1C[C@@H]2CC[C@@H](O)C[C@@H]2N1Cc1ccc(Cl)cc1 | 23.7%
CCN(CC)C(=S)SCC(=O)Nc1cccc(C(F)(F)F)c1 | -10%
Nc1c2c(nc3sc4c(c13)CCCCC4)CCCCC2 | -25.9%
COc1ccc(Oc2coc3c(CN(C)C)c(O)ccc3c2=O)cc1 | 17.7%
COc1ccc(NC(=O)NNC(=O)c2ccc(Cl)cc2Cl)cc1OC | 13%
COCCN(Cc1cccs1)S(=O)(=O)c1ccc(-c2ccc(=O)[nH]n2)s1 | -46.8%
COc1ccc(OC)c(NC(=O)Cc2coc3ccc4ccccc4c23)c1 | 0.772%
COc1ccc(C2=NN(C(=O)CSc3nc(=O)n4ccc(C)cc4n3)C(c3ccc(C)cc3)C2)cc1 (stereo not drawn) | 5.1%
O=C(O)c1ccc(NC(=O)C2(c3ccccc3)CCOCC2)cc1 | -5.57%
Cc1cccc(CN2CCC(CNC(=O)CSc3cc(=O)n(C)c4cc(Cl)ccc34)CC2)c1 | -69.7%
C=CCNc1oc(/C=C/c2ccccc2)nc1C#N | -28%
Cc1nnc2ccc(-c3cccc(C(F)(F)F)c3)nn12 | -9.04%
O=C(CCN1CCN(Cc2ccccc2)CC1)NNC(=O)Nc1cccc(Cl)c1 | -47%
